Results: the antibiotic and cytotoxicity screens of Wong et al. (2023)
Screen size: about 39,000 compounds; about 3,300 (8.5%) were called active. For the sample, actives were picked, then their nearest neighbours and some compounds at random.

These compounds were tested on HepG2 (assay: cytotoxicity call (relative viability < 0.9)). Conditions: 10 µM.
With `C[C@@H]1CCCCO[C@@H](CN(C)C(=O)Nc2ccccc2)[C@@H](C)CN([C@H](C)CO)C(=O)c2cc(NC(=O)CCCCCC(=O)Nc3ccccc3N)ccc2O1` the cytotoxicity call was “inactive”. `Cc1cc(CN)cc(C)c1NC(=O)c1ccc(-c2cc(Cl)ccc2Cl)o1` was tested, and the cytotoxicity call was “active”. With `C[C@H]1CCCCO[C@H](CN(C)C(=O)Nc2ccc3c(c2)OCO3)[C@@H](C)CN([C@@H](C)CO)C(=O)c2cc(NC(=O)C3CCCCC3)ccc2O1` the cytotoxicity call was “inactive”. For `CCn1cc(-c2ccc3ccccc3n2)c(=S)c2ccccc21`, the cytotoxicity call was “active”. With `C[C@H](CO)N1C[C@H](C)[C@H](CN(C)C(=O)Nc2ccc(C(F)(F)F)cc2)OCCCC[C@H](C)Oc2ccc(N(C)C)cc2C1=O` the cytotoxicity call was “inactive”. `COc1ccc(NC(=O)Nc2ccc3c(c2)CC(=O)N([C@H](C)CO)C[C@H](C)[C@@H](CN(C)CC2CCCCC2)O3)cc1` was tested, and the cytotoxicity call was “inactive”. `O=S1(=O)N[C@H](c2ccccc2)CO1` was tested, and the cytotoxicity call was “inactive”. For `COc1ccc(S(=O)(=O)Nc2ccc3c(c2)CC(=O)N([C@H](C)CO)C[C@H](C)[C@H](CN(C)C)O3)cc1`, the cytotoxicity call was “inactive”. `CC(C)NC(=O)Nc1cccc2c1O[C@H](CN(C)Cc1ccc(-c3ccccc3)cc1)[C@H](C)CN([C@H](C)CO)C2=O` was tested, and the cytotoxicity call was “inactive”. For `Cn1ccc(C(=O)N2CC[C@@H]3OCCN(S(C)(=O)=O)[C@@H]3C2)n1`, the cytotoxicity call was “inactive”. `O=C1N(Cc2ccccc2)Cc2ccccc2C[C@@]12N=C(c1ccc(OCCCO)cc1)O[C@H]2c1ccccc1` was tested, and the cytotoxicity call was “active”. `C[C@H](CO)N1C[C@H](C)[C@@H](CN(C)Cc2ccc(Oc3ccccc3)cc2)Oc2ccc(NC(=O)Cc3cn(C)c4ccccc34)cc2C1=O` was tested, and the cytotoxicity call was “active”. In the case of `O=C(C[C@@H]1C[C@@H]2c3cc(NC(=O)C4CCOCC4)ccc3O[C@@H]2[C@@H](CO)O1)NCCN1CCCCC1`, the cytotoxicity call is reported as “inactive”. With `O=C(C[C@H]1C[C@H]2c3cc(NC(=O)Nc4ccccc4F)ccc3O[C@H]2[C@H](CO)O1)NCc1ccc(Oc2ccccc2)cc1` the cytotoxicity call was “inactive”. For `C[C@H]1CN([C@@H](C)CO)C(=O)Cc2cc(NC(=O)C3CC3)ccc2O[C@@H]1CN(C)S(=O)(=O)c1cccs1`, the cytotoxicity call was “inactive”. With `O=C(C[C@@H]1C[C@H]2c3cc(NC(=O)Cc4ccncc4)ccc3O[C@H]2[C@@H](CO)O1)NCc1cccc(F)c1` the cytotoxicity call was “inactive”. For `C[C@H]1CN([C@@H](C)CO)C(=O)Cc2cc(NC(=O)Cn3cnnn3)ccc2O[C@H]1CN(C)CC1CC1`, the cytotoxicity call was “inactive”. `CN1CCN(C(=O)C[C@@H]2CC[C@H]3[C@@H](COC[C@@H](O)CN3C(=O)C3CC3)O2)CC1` was tested, and the cytotoxicity call was “inactive”. In the case of `CNC[C@@H]1OCCCC[C@@H](C)Oc2ccc(NS(=O)(=O)c3cn(C)cn3)cc2C(=O)N([C@H](C)CO)C[C@@H]1C`, the cytotoxicity call is reported as “inactive”. With `COC(=O)c1cn(C)cn1` the cytotoxicity call was “inactive”. With `CO[C@H]1O[C@H](CO)[C@@H](OC(=O)Nc2ccccc2-c2ccccc2)[C@H](OC(=O)Nc2ccc3c(c2)OCO3)[C@H]1OC(=O)Nc1ccc2c(c1)OCO2` the cytotoxicity call was “inactive”. With `COc1cccc(NC(=O)N[C@H]2CC[C@@H](CC(=O)N3CCOCC3)O[C@H]2CO)c1` the cytotoxicity call was “inactive”. With `O=C1c2ccccc2[C@](Cc2ccccc2I)(C(=O)O)[C@H](c2ccc(CO)cc2)N1C1CCCCC1` the cytotoxicity call was “inactive”. For `COc1ccc2c3c(n(c2c1)C)[C@@H](CO)N(CC1CCOCC1)C[C@]13CN(C1)C(=O)Cc1cccnc1`, the cytotoxicity call was “inactive”. For `COc1cccc(NC(=O)C[C@@H]2CC[C@H]3[C@@H](COc4ccc(NC(=O)C5CCOCC5)cc4C(=O)N3C)O2)c1`, the cytotoxicity call was “inactive”. In the case of `C[C@@H]1CN([C@H](C)CO)C(=O)Cc2cc(NC(=O)NC3CCCCC3)ccc2O[C@H]1CN(C)S(C)(=O)=O`, the cytotoxicity call is reported as “inactive”. For `C[C@@H]1CCCCO[C@H](CN(C)C(=O)Nc2ccc(C(F)(F)F)cc2)[C@H](C)CN([C@@H](C)CO)C(=O)c2cc(NS(=O)(=O)c3cccs3)ccc2O1`, the cytotoxicity call was “inactive”. With `C[C@H]1CN([C@@H](C)CO)C(=O)c2cc(NC(=O)Cn3cnnn3)ccc2O[C@H]1CN(C)Cc1ccc(C(=O)O)cc1` the cytotoxicity call was “inactive”. In the case of `COc1ccc(NC(=O)N(C)C[C@@H]2OCCCC[C@H](C)Oc3ccc(NC(=O)Nc4ccc(C(F)(F)F)cc4)cc3C(=O)N([C@@H](C)CO)C[C@@H]2C)cc1`, the cytotoxicity call is reported as “inactive”. `CS(=O)(=O)N1C[C@H](O)COC[C@@H]2O[C@@H](CC(=O)NCCc3ccncc3)CC[C@H]21` was tested, and the cytotoxicity call was “inactive”. In the case of `COc1ccc(NC(=O)Nc2ccc3c(c2)CC(=O)N([C@@H](C)CO)C[C@@H](C)[C@@H](CN(C)Cc2ccc(C(F)(F)F)cc2)O3)cc1`, the cytotoxicity call is reported as “active”. `Cc1noc(C)c1NC(=O)N(C)C[C@H]1OCCCC[C@@H](C)Oc2ccc(NS(=O)(=O)c3cccs3)cc2C(=O)N([C@@H](C)CO)C[C@@H]1C` was tested, and the cytotoxicity call was “inactive”. With `C[C@H](CO)N1C[C@H](C)[C@@H](CN(C)Cc2ccc3c(c2)OCO3)Oc2ccc(NS(=O)(=O)c3ccccc3)cc2CC1=O` the cytotoxicity call was “inactive”. In the case of `COc1ccc(S(=O)(=O)Nc2ccc3c(c2)CC(=O)N([C@@H](C)CO)C[C@@H](C)[C@@H](CN(C)S(C)(=O)=O)O3)cc1`, the cytotoxicity call is reported as “inactive”. `Cc1ccc(S(=O)(=O)Nc2ccc3c(c2)C(=O)N([C@H](C)CO)C[C@@H](C)[C@@H](CN(C)C(=O)Nc2ccccc2)OCCCC[C@H](C)O3)cc1` was tested, and the cytotoxicity call was “inactive”. `C[C@@H]1CN([C@H](C)CO)C(=O)Cc2cc(NS(=O)(=O)c3cccs3)ccc2O[C@@H]1CN(C)Cc1ccc(Oc2ccccc2)cc1` was tested, and the cytotoxicity call was “active”. In the case of `C[C@H]1CN([C@@H](C)CO)S(=O)(=O)c2ccc(C#Cc3ccncc3)cc2O[C@H]1CN(C)C(=O)C1CCOCC1`, the cytotoxicity call is reported as “active”. With `CCN1[C@@H]2O[C@@H]3O[C@H]4[C@H](O[C@H]3O[C@@H]2N(CC)S1(=O)=O)N(CC)S(=O)(=O)N4CC` the cytotoxicity call was “inactive”. In the case of `COc1cccc(NC(=O)N[C@H]2CC[C@@H](CC(=O)N3CCOCC3)O[C@@H]2CO)c1`, the cytotoxicity call is reported as “inactive”. `COc1ccc(CN(C)C[C@@H]2OCCCC[C@@H](C)Oc3ccc(NC(=O)CCC(F)(F)F)cc3C(=O)N([C@@H](C)CO)C[C@@H]2C)cc1` was tested, and the cytotoxicity call was “inactive”. In the case of `Cc1noc(C)c1NC(=O)N(C)C[C@H]1Oc2ccc(NC(=O)NC(C)C)cc2C(=O)N([C@H](C)CO)C[C@H]1C`, the cytotoxicity call is reported as “inactive”. In the case of `O=C1c2ccccc2C(=O)c2c(NCCNCCO)ccc(NCCNCCO)c21`, the cytotoxicity call is reported as “active”. `C[C@@H]1CN([C@H](C)CO)C(=O)c2cc(NC(=O)Nc3ccc(C(F)(F)F)cc3)ccc2O[C@@H]1CN(C)CC1CCCCC1` was tested, and the cytotoxicity call was “active”. `C=CCOc1ccc(C(=O)C2=C(O)C(=O)N(CCCN3CCOCC3)[C@@]23C(=O)N(C)c2ccccc23)cc1C` was tested, and the cytotoxicity call was “inactive”. `CO[C@@H]1CN(C)C(=O)c2ccc(NC(=O)c3ccc(F)cc3)cc2OC[C@H](C)N(C(=O)CN(C)C)C[C@@H]1C` was tested, and the cytotoxicity call was “inactive”. In the case of `C[C@H]1CCCCO[C@H](CN(C)CC2CCCCC2)[C@@H](C)CN([C@@H](C)CO)C(=O)c2cc(NC(=O)Nc3ccc4c(c3)OCO4)ccc2O1`, the cytotoxicity call is reported as “active”. With `Cc1noc(C)c1S(=O)(=O)N(C)C[C@H]1OCCCC[C@@H](C)Oc2ccc(N(C)C)cc2C(=O)N([C@@H](C)CO)C[C@@H]1C` the cytotoxicity call was “inactive”. `C[C@H]1CN([C@@H](C)CO)C(=O)c2cc(NS(C)(=O)=O)ccc2O[C@@H]1CN(C)S(=O)(=O)c1ccc(Cl)cc1` was tested, and the cytotoxicity call was “active”. For `CCCC#Cc1cnc2c(c1)C(=O)N([C@@H](C)CO)C[C@@H](C)[C@H](CN(C)C(=O)c1ccc3c(c1)OCO3)O2`, the cytotoxicity call was “inactive”. With `C[C@@H]1CCCCO[C@@H](CN(C)Cc2ccc3c(c2)OCO3)[C@H](C)CN([C@H](C)CO)C(=O)c2cc(NC(=O)Nc3ccccc3)ccc2O1` the cytotoxicity call was “inactive”. For `COc1ccc(CN(C)C[C@@H]2OCCCC[C@H](C)Oc3ccc(NC(=O)NC4CCCCC4)cc3C(=O)N([C@H](C)CO)C[C@@H]2C)cc1`, the cytotoxicity call was “inactive”. In the case of `CCOC(=O)N[C@H]1CCS(=O)(=O)C1`, the cytotoxicity call is reported as “inactive”. `Cc1noc(C)c1S(=O)(=O)Nc1ccc2c(c1)C(=O)N([C@@H](C)CO)C[C@@H](C)[C@H](CN(C)Cc1ccc(C(F)(F)F)cc1)OCCCC[C@@H](C)O2` was tested, and the cytotoxicity call was “inactive”. `C[C@H]1CN([C@@H](C)CO)C(=O)c2cccc(NS(=O)(=O)c3ccc(Cl)cc3)c2O[C@@H]1CN(C)Cc1ccc(C(=O)Nc2ccccc2N)cc1` was tested, and the cytotoxicity call was “inactive”. For `C[C@@H]1CN([C@@H](C)CO)C(=O)c2cc(/C=C/c3ccccc3)cnc2O[C@H]1CN(C)C(=O)CN1CCOCC1`, the cytotoxicity call was “inactive”. With `C[C@H](CO)N1C[C@H](C)[C@H](CN(C)S(=O)(=O)c2ccc(F)cc2)Oc2c(NC(=O)Nc3cccc4ccccc34)cccc2C1=O` the cytotoxicity call was “inactive”. In the case of `COc1ccc(NC(=O)N(C)C[C@@H]2OCCCC[C@@H](C)Oc3ccc(NC(=O)Nc4ccc(F)cc4)cc3C(=O)N([C@H](C)CO)C[C@H]2C)cc1`, the cytotoxicity call is reported as “inactive”. In the case of `O=C(O)c1cc2n(n1)CCC2`, the cytotoxicity call is reported as “inactive”. For `C[C@@H]1CN([C@@H](C)CO)C(=O)c2cc(NC(=O)NC3CCCCC3)ccc2O[C@H]1CN(C)C(=O)Nc1cccc2ccccc12`, the cytotoxicity call was “inactive”. For `C[C@H](CO)N1C[C@H](C)[C@@H](CN(C)Cc2ccc(Oc3ccccc3)cc2)Oc2ccc(NS(=O)(=O)c3cccs3)cc2CC1=O`, the cytotoxicity call was “inactive”.
